Source: PubChem (National Center for Advancing Translational Sciences (NCATS))
Most compounds without a hit are left out; they make up all but 19% or so of the library.
HT1080 IDH1KD tx: toxicity to HT-1080 IDH1 knockdown cells (counter line); HT-1080 IDH1 knockdown viability, ATP luminescence, 48 h; Potency, µM (titrated, usually from 46.1 µM), for the others: at the highest dose activity, negative = toxicity, hits mostly cytotoxic; actives 2% (n = 360,000);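 also: potency is read from the fitted curve at half-maximal effect; 0% = DMSO wells and -100% = cell-free medium wells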
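Cytotoxicity counter-line: IDH1KD HT-1080, 48 h, CellTiter-Glo. Curves classed by r2, magnitude and activity.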
IL-1B inflam inh: blocks inflammasome-driven IL-1 beta release; THP-1 LPS/ATP IL-1B secretion, AlphaLISA, 16 h; stronger effect = lower value; actives 4.7% (n = 360,000); activity change, % at 57.5 µM; AID 743279; in the data active = activity change below about -50%; inconclusive = mostly about -30% to -49%
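THP-1 cells pretreated 1 hr with compounds (up to 57.5 uM final), then stimulated with LPS (250 ng/mL final) plus ATP (1.25 mM final); secreted IL-1B measured by AlphaLISA after 16 hr, decreased signal indicating inhibition.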
TDP1 cell CPT: DT40-hTDP1 cell growth loss with CPT. chicken DT40 Tdp1-/-;hTDP1 cells + 20 nM CPT, ATP luminescence, 48 h. Potency, µM (series often up to 46.2 µM), for inactives: top-dose activity change, negative = growth inhibition, actives largely listed as inhibitors. actives 12% (n = 420,000); also: potency is read from the fitted curve at half-maximal effect; nearly all actives have a fitted effect of over 55% in size
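Chicken DT40 Tdp1-/- cells complemented with human TDP1, 400 cells/well, exposed to compounds plus 20 nM camptothecin for at least 48 h at 37 C; viability read as ATP content by CellTiter-Glo luminescence.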
ELG1 DNA repair: ELG1-dependent DNA repair inhibition; Potency, µM (titrated, usually from 46.1 µM), for inactives: at the highest dose activity change, negative = inhibition, actives largely listed as inhibitors; actives 2.3% (n = 330,000); AID 504467; HEK293T ELG1-luciferase reporter, luminescence, 16 h; DNA damage induced by 5-fluorouridine; also: potency is read from the fitted curve at half-maximal effect; nearly all actives have a fitted effect of over 55% in size
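5-Fluorouridine DNA damage + compound/DMSO, 2,000 cells/well, 16 h, 37 °C/5% CO2. ONE-Glo, 30 min RT, luminescence. Readout = decrease in reporter signal.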
HT1080-NT tox: kills 2HG-producing HT-1080-NT fibrosarcoma cells; HT-1080-NT fibrosarcoma viability, CellTiter-Glo ATP luminescence, 48 h; Potency, µM (titrated, usually from 46.1 µM), for the others: at the top dose activity, negative = less viability, actives largely listed as cytotoxic; actives 1.6% (n = 360,000); AID 686970;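 also: NT is the 2HG producing partner of a matched IDH1 knockdown line; potency is read from the fitted curve at half-maximal effect; 0% = DMSO-treated cells and -100% = media-only wells without cells; nearly all actives have a fitted effect of over 55% in size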
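Luminescent CellTiter-Glo readout after 48 hours of compound exposure at 37 degrees C defined viability of HT-1080-NT cells. Activity was normalized to DMSO wells and cell-free media wells; concentration-response curves were fitted and assigned curve classes.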
DT40 TDP1 no CPT: qHTS for Inhibitors of human tyrosyl-DNA phosphodiesterase 1 (TDP1): qHTS in cells in absence of CPT; DT40 Tdp1-/- hTDP1 cells, no CPT, ATP luminescence, 48 h; actives 15% (n = 420,000); Potency, µM (doses to about 46.2 µM), inactives show at the top dose activity change, negative = growth inhibition, usual class: inhibitors; AID 686978, 2013; also: potency is read from the fitted curve at half-maximal effect; nearly all actives have a fitted effect of over 55% in size
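Compound effects on proliferation are scored in DT40 Tdp1-/-;hTDP1 cells in the absence of CPT. ATP levels (CellTiter-Glo luminescence) are recorded after a ≥48 hr, 37 °C incubation.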
* hit, by the source's call; ? = inconclusive; . = no result shown; [ ] = dose if it differs, or a comment. Unless noted, calls follow the shape of the dose curve; as a rule, active = well fitted curve in the direction sought with a large enough effect; inconclusive = small, poorly fitted or top-dose-only effect, or another doubt; inactive = no such curve, though single readings can be large; an effect the other way counts as inactive or inconclusive. Unless noted, % is scaled to controls: 0 for no effect and ±100 for the full control effect.

SMILES	HT1080 IDH1KD tx	IL-1B inflam inh	TDP1 cell CPT	ELG1 DNA repair	HT1080-NT tox	DT40 TDP1 no CPT
CCCCc1nn(-c2cc(Cl)ccc2OC)c2c1C(=O)CC(C)(C)C2	6%	-6	12µM*	-14%	12%	21µM*
CSC(=NS(=O)(=O)c1ccccc1)NNC(=O)c1c(-c2c(Cl)cccc2Cl)noc1C	3%	22	3%	.	4%	5%
CN1CCN(c2ccc(NC(=S)NC(=O)/C=C/c3ccco3)cc2)CC1	?	-96*	?	?	?	21µM*
COC(=O)[C@@]12C[C@@H](CC(=O)N3CCN(C(=O)C4CC4)CC3)C(=O)N(CCc3ccc(OC)c(OC)c3)C1=CCC(C)(C)C2	6%	12	12%	.	7%	-18%
CCOc1ccc(/C=C2\CCC(C3CCCC3)C2=O)cc1 (stereo not drawn)	8%	-4	-3%	?	23%	-1%
Cn1nccc1NS(=O)(=O)c1ccc(NC(=O)C(F)(F)F)cc1	20%	.	2%	3%	21%	-10%
O=C(CN1CCN(c2ccc(Cl)cc2)CC1)NCc1ccccc1	-14%	-61*	?	?	-1%	?
CCOc1ccc(NC(=O)CSc2nc3ccsc3c(=O)n2C(C)CC)cc1 (stereo not drawn)	.	.	?	.	.	10µM*
COc1ccc(CNC(=O)C[C@H]2C[C@H](C(=O)N3CCOCC3)[C@@]3(CCC4CCCC4)c4[nH]c5cc(CCC(=O)N(C)C)ccc5c4CCN3C2=O)cc1OC	0%	-12	?	20%	-2%	?
CCN1CCN(c2csc3ccc(Br)cc3c2=O)CC1	.	.	?	.	.	-27%
OC(Cc1ccccc1Br)c1ncc(-c2ccc(Cl)cc2)[nH]1 (stereo not drawn)	21µM*	-4	?	.	?	?
CCc1nnc(NC(=O)c2ccc3ccccc3n2)s1	-5%	34	?	?	-14%	18µM*
CC1CCCN(Cc2nc3c(c(=O)n(C)c(=O)n3C)n2Cc2c(F)cccc2Cl)C1 (stereo not drawn)	10%	8	8.2µM*	1%	2%	9.2µM*
O=c1c2cc(C(F)(F)F)ccc2sn1-c1ccccc1	-5%	2	5.2µM*	.	-16%	5.2µM*
CCn1c(C)nc2cc(C(=O)n3cc(C(=O)c4cc(F)ccc4O)cn3)ccc21	.	.	.	6%	.	.
Cc1ccc(-n2[nH]c(C)c(/C=N/Nc3ccc([N+](=O)[O-])cc3[N+](=O)[O-])c2=O)cc1C	21µM*	-15	?	10µM*	?	21µM*
COc1ccc(C2C(C(C)=O)=C(C)Nc3ncnn32)cc1 (stereo not drawn)	6%	17	17%	-1%	0%	1%
CCOC(=O)c1cc(C(=O)OCC)c2cccc(C)n2c1=O	2%	-4	7.3µM*	-2%	12%	13µM*
O=S(=O)(NCc1nc2cccnc2n1Cc1ccccc1Cl)c1ccc2c(c1)CCCC2	.	.	?	.	.	16µM*
CCCCNC(=O)C(CC)Sc1nnc(-c2ccc(OC)c(OC)c2)c(-c2ccc(OC)c(OC)c2)n1 (stereo not drawn)	.	.	-1%	.	.	-28%
CC(CNC(=O)Cn1ccc2cc(S(=O)(=O)N3CCCC3)ccc21)c1ccccc1 (stereo not drawn)	-1%	8	18µM*	-11%	-11%	23µM*
OC(COC(c1ccc(F)cc1)c1ccc(F)cc1)CN1CCc2ccccc2C1 (stereo not drawn)	-13%	-72*	?	1%	-2%	?
COC(=O)[C@]1(Cc2ccccc2)N[C@H](CN(C)C(=O)Nc2ccc(OC)cc2)[C@@H]2C(=O)N(C)C(=O)[C@@H]21	1%	5	9%	9%	-3%	9%
O=C(CN1C(=O)C2(SCC(=O)N2c2ccc(Cl)cc2)c2ccccc21)NCCc1ccccc1 (stereo not drawn)	.	.	?	.	.	18µM*
CC(=O)c1ccc(N2CCN(C(=O)C3CCN(S(=O)(=O)c4ccc5c(c4)CC(C)N5C(C)=O)CC3)CC2)cc1 (stereo not drawn)	-4%	-8	18µM*	-6%	0%	?
SMILES	HT1080 IDH1KD tx	IL-1B inflam inh	TDP1 cell CPT	ELG1 DNA repair	HT1080-NT tox	DT40 TDP1 no CPT
Cc1ccc(CN2CCN(C(=O)CCC(=O)Nc3nnc(C(C)C)s3)CC2)c(C)c1	-16%	-86*	?	3%	-22%	?
CCc1nn(CCCC(=O)N2CCN(c3cc(Cl)ccc3C)CC2)c(=O)c2cc3occc3n12	.	.	?	.	.	23µM*
O=C(CSc1ncc2c(n1)-c1ccccc1N(Cc1ccccc1)S2(=O)=O)Nc1ccccc1	.	.	2%	.	.	3%
COC(=O)C(CC(C)C)NC(=O)C(Cc1ccccc1)NC(=O)C1CCCN1C(=O)OC(C)(C)C (stereo not drawn)	-1%	-71*	-2%	11%	2%	8%
CCc1cc2c(=O)nc3n(c2s1)Cc1ccccc1/C3=C(/O)c1ccc(F)cc1	.	.	.	12%	.	.
Cc1cc(Nc2ccccc2)n(-c2nc3ccccc3[nH]2)n1	?	?	?	-26%	?	?
CCCCn1c(N)c(N(CCOC)C(=O)C2CC(=O)N(c3cccc(SC)c3)C2)c(=O)[nH]c1=O (stereo not drawn)	3%	2	-11%	1%	3%	4%
CCOc1ccc(NC(=O)c2cc(C)nc3c2c(C)nn3-c2cccc(F)c2)cc1	.	.	2%	.	.	?
CC(NC(=S)Nc1ccc(Cl)cc1Cl)C(c1cccs1)N1CCCC1 (stereo not drawn)	-2%	-81*	?	-11%	-11%	?
O=C(O)c1sc2cc(C(F)(F)F)cnc2c1-c1ccccn1	13%	23	-7%	0%	14%	4%
CC(C)C[C@@H](COc1ccccc1)N1CCN(CCc2ccccc2)CCC1=O	-7%	-3	11µM*	18%	-3%	21µM*
Cc1ccc(S(=O)(=O)N2CCN(C3CCN(Cc4ccccc4)CC3)CC2)cc1	1%	8	-23%	?	?	?
Cn1c(N)c(C(=O)CCl)c(=O)n(C)c1=O	6%	?	7.3µM*	7%	4%	?
C#CCN1c2ccccc2Sc2cccnc21	?	2	10%	-3%	-2%	-14%
COCCN=C1NN=C(c2cc(C)n(CC3CCCO3)c2C)CS1 (stereo not drawn)	-1%	-9	?	6%	-8%	?
Cc1ccnc2ncccc12	.	.	-25%	.	.	-12%
CCCOc1ccc(C(=O)C(CN2CCCC2)c2ccccc2)cc1 (stereo not drawn)	6.5µM*	-103*	3.7µM*	18µM*	8.2µM*	5.2µM*
Cc1cccnc1NC(=O)c1cccc(NC(=O)CC2SC(N3CCCCC3)=NC2=O)c1 (stereo not drawn)	-5%	2	6%	6%	-3%	-13%
O=C(Nc1cccc2cccnc12)c1csc(COCCO)n1	0%	?	23µM*	.	-13%	13µM*
